Compounds with a hit are over-represented: about 12% of the library has one in this group of screens.
WT yeast gro inh – growth inhibition of WT yeast, mitochondrial fusion screen | inhibition, % at 10 µM | mitochondrial fusion phenotypic screen, WT strain | 190,000 tested, 2.1% active | AID 1362; in the data active = inhibition above about 58%; tested in S. cerevisiae
Arbovirus anti – arbovirus infection inhibition; 200,000 tested, 0.37% active; AID 1251; arbovirus infection cell-based antiviral screen; inhibition, % at 10 µM; in the data active = inhibition above about 30%
L major viab – Leishmania major promastigote growth inhibition; Leishmania major promastigotes, resazurin fluorescence viability; AID 1063; 200,000 tested, 9% active; inhibition, % at 10 µM; in the data active = inhibition above about 50%;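 note: promastigotes grown with compound for 44 hours at 28 °C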
CHOP inh – CHOP inhibition in unfolded protein response; CHO-K1 CHOP-promoter luciferase, tunicamycin-induced, 15-18 h; 220,000 tested, 3.8% active; AID 2732; inhibition, % at 10 µM;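 active = compounds that reduced the stress-induced luciferase reporter signal by more than about 70% of percent inhibition, limit read from the data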;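 note: 0% = tunicamycin plus vehicle and 100% = wells without tunicamycin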
Numbers without * were called inactive; · = no result given.

SMILES | WT yeast gro inh | Arbovirus anti | L major viab | CHOP inh
O=C(Nc1ccc(N2CCN(Cc3ccccc3)CC2)cc1)c1ncn[nH]1 | 15.4 | -5.2 | 10.2 | -5.1
CCCC1=NN(C(=O)C(=O)Nc2ccc(Br)cc2)C(O)(C(F)(F)F)C1 (stereo not drawn) | · | -3.4 | -3.0 | 8.8
Cc1ccc(C2C(C#N)=C(N)Oc3cc(C)oc(=O)c32)o1 (stereo not drawn) | -3.3 | -4.9 | 100.4* | -46.2
COCc1c(C(=O)OC/C(O)=C(\C#N)c2nc3ccccc3[nH]2)oc2ccccc12 | -39.9 | -17.7 | -10.2 | -7.6
Cc1ccc(-c2nc3c(=O)n(-c4ccccc4)c4c(c(=O)n(C)c(=O)n4C)c3o2)cc1 | · | · | · | -11.9
O=C(c1ccco1)N1CCN(c2ncnc3scc(-c4ccc(F)cc4)c23)CC1 | -2.6 | -10.1 | 78.3* | -4.3
C=CCn1c(C)cc(C(=O)COc2ccc(S(=O)(=O)N3CCCC3)cc2[N+](=O)[O-])c1C | 10.6 | 5.0 | 86.1* | -9.9
O=C(N/N=C/c1c(O)ccc2ccccc12)c1cccc(C(F)(F)F)c1 | 6.5 | -28.0 | 97.4* | 77.8*
O=C(CN1C(=O)C2C3c4ccccc4C(c4ccccc43)C2C1=O)Nc1cccc(C(=O)O)c1 (stereo not drawn) | -4.0 | 21.5 | -7.1 | -18.8
C=CCOc1nc2c(c(=O)n(C)c(=O)n2C)n1Cc1ccccc1Cl | -0.3 | 15.2 | 9.4 | 27.8
CCCCC1=CC2=CC(=O)C(C)(OC(=O)c3cnc4ccccc4n3)C(=O)C2=CO1 (stereo not drawn) | · | · | · | 10.8
COc1cc(CNn2c(C)n[nH]c2=S)cc(Cl)c1OCc1ccccc1 | 5.1 | -0.9 | 3.3 | 37.7
CCOC(=O)C1=C(C)Nc2ccccc2N=C1NC(=O)c1ccc(Cl)c(S(=O)(=O)N2CCCC2)c1 | -0.7 | -2.0 | -12.6 | 17.0
C=CCOc1nc2c(c(=O)n(C)c(=O)n2C)n1Cc1ccc(Cl)cc1 | -4.6 | 15.2 | 3.0 | 81.8*
CC(=O)NCC1=C(NC(C)=O)C2CC1C(C)(C)C2C (stereo not drawn) | 6.3 | 31.0* | 0.1 | 17.7
O=[N+]([O-])c1ccc(COc2ccc(-c3[nH]ncc3-c3ccc(Cl)cc3)c(O)c2)cc1 | 94.0* | -38.9 | 73.3* | 81.5*
COc1ccc(Cc2noc(CN(C)CC(O)c3ccccc3)n2)cc1OC (stereo not drawn) | -9.2 | -0.7 | -0.6 | 21.7
Cc1ccc(-c2nc3c(=O)n(C)c4ccccc4c3o2)cc1 | 2.6 | -12.5 | 62.6* | 48.8
C=CCOC(=O)c1sc(NC(=O)c2ccc(OC)cc2)nc1C | -3.1 | -29.9 | 3.0 | 27.0
Cc1nc(Nc2ccccc2)[nH]c(=O)c1CCC(C)C | -26.9 | 4.8 | 22.9 | 89.1*
N#Cc1c(Sc2ncc(C(F)(F)F)cc2Cl)nsc1C/C=N\OCc1c(F)cccc1Cl | 14.5 | 5.7 | -4.6 | 7.6
CCCc1nnc(NC(=O)CCN2C(=O)c3ccccc3C2=O)s1 | 14.8 | 9.7 | -6.8 | 27.0
CSCCC(NC(=O)C12CC3CC(CC(C3)C1)C2)C(=O)OCC(=O)c1ccc(Cl)cc1 (stereo not drawn) | -5.5 | -0.5 | 22.4 | 74.8*
CCN(CC)C(=O)Oc1ccc(Br)cc1C(=O)Nc1ccc(F)cc1F | · | · | · | 12.8
CCOc1ccc(Cl)cc1/C=N/NC(=O)c1ccccc1 | -7.6 | -6.7 | -4.3 | 16.5
SMILES | WT yeast gro inh | Arbovirus anti | L major viab | CHOP inh
CC1Cc2ccccc2N1C(=O)CSc1nnc2n1C(C)(C)Cc1ccccc1-2 (stereo not drawn) | 2.5 | -1.2 | 52.3* | 35.0
CC(=O)/C=C/c1ccc2ccccc2n1 | -2.2 | -35.3 | 100.4* | -72.8
COc1cc2ncc(C(=O)c3ccccc3)c(N3CCN(Cc4ccccc4)CC3)c2cc1OC | · | · | · | 29.2
CC1(C)Cc2c(cnn2-c2ccccc2)C(=O)/C1=N\NC(=O)c1ccncc1 | · | · | -6.3 | ·
CCn1c(CCCc2ccc(OC)c(C)c2)n[nH]c1=S | 10.4 | 2.9 | 29.8 | 15.0
COc1ccccc1-c1cc(C(F)(F)F)nc(NCc2cccs2)n1 | 64.8* | 0.2 | 22.1 | 2.2
Cc1ccc(S(=O)(=O)N/N=C2/CCCCC2C2CCCCC2)cc1[N+](=O)[O-] (stereo not drawn) | 47.0 | 10.9 | -2.9 | 79.2*
Cc1ccc(NS(=O)(=O)c2ccc(NC(=O)C(C)Sc3ccc(Cl)cc3)cc2)c(C)c1 (stereo not drawn) | 32.5 | -11.4 | 91.7* | 82.6*
COC(=O)c1ccccc1NC(=O)CN1CCN(C23CC4CC(CC(C4)C2)C3)CC1 | 2.1 | -17.8 | 86.0* | 27.2
CN(Cc1ccccc1)c1nc2c(c(=O)[nH]c(=O)n2C)n1Cc1ccccc1Cl | 10.3 | 1.9 | 70.4* | 60.3
COc1cc2c(cc1NC(=O)CSc1nnc(Cc3cccs3)n1C)oc1ccccc12 | 34.5 | -3.4 | 18.9 | 20.8
CCCOC(=O)Nc1cc(OC)ccc1[N+](=O)[O-] | -1.3 | -1.9 | 1.1 | -10.0
CCOc1ccc(CNC2CCCc3ccccc32)cc1 (stereo not drawn) | -3.8 | -0.8 | 69.7* | 4.8
Fc1ccccc1Cc1noc(CN2CCN(Cc3ccc4c(c3)OCO4)CC2)n1 | 9.8 | -6.5 | 83.9* | 11.5
CC1=CC(C)(C)N2C(=O)C3(C(C#N)=C(N)Oc4cc(O)ccc43)c3cccc1c32 (stereo not drawn) | -11.8 | -11.0 | 56.1* | 50.6
Cc1ccc(-c2csc(NC(=O)/C=C/c3ccco3)c2C(=O)O)cc1 | 13.4 | 71.1* | -0.8 | -19.9
CCCCOCCCNC(=S)Nc1ccc(S(=O)(=O)N2CCOCC2)cc1 | · | · | · | 65.1
Cc1onc(-c2ccccc2Cl)c1C(=O)OCC(=O)Nc1cccc(S(=O)(=O)N2CCOCC2)c1 | 5.6 | 18.7 | 63.8* | 16.8
Cc1nc(-c2cccnc2)sc1C(=O)Nc1cccc(C(F)(F)F)c1 | 22.8 | -0.1 | 6.5 | 82.7*
COc1ccccc1Nc1nc(N)nc(CN2CCN(Cc3ccccc3)CC2)n1 | 3.4 | 1.6 | 1.8 | 50.9
Cc1ccc(S(=O)(=O)N2CCCOC2CNC(=O)C(=O)NCc2ccncc2)cc1 (stereo not drawn) | 1.7 | -0.2 | 0.9 | 16.6
COc1ccc(N=N/C(=C\O)C(=O)c2ccco2)cc1 | 3.0 | -16.7 | 3.9 | 34.6
Cc1sc(NC(=O)c2ccco2)c(C(c2cccnc2)N2CCN(CCO)CC2)c1C (stereo not drawn) | -6.6 | -1.7 | 4.5 | 36.3
O=C(NC(=O)c1cccc(Cl)c1)OC[C@@H]1CCCN2CCCCC12 (stereo partly drawn) | -2.4 | -0.8 | -4.0 | -25.6
C=C(C)C(=O)Nc1cccc(C2=NOC3(C2)C[C@@H](C(N)=O)N(C(=O)/C=C/C=C/C)C3)c1 (stereo partly drawn) | · | · | · | -8.1
SMILES | WT yeast gro inh | Arbovirus anti | L major viab | CHOP inh
OC1CCN(C(c2ccc3ncccc3c2)c2nnnn2C2CCCCC2)CC1 (stereo not drawn) | 0.2 | -7.0 | 4.6 | 0.6
CCCc1nc2ccccc2c(C(=O)OCC(=O)Nc2cccc(S(=O)(=O)N3CCOCC3)c2)c1CC | -13.1 | -25.8 | 23.2 | 76.8*
COc1cccc(-c2nnc(NC(=O)c3cccc(F)c3)o2)c1 | 61.7 | -24.6 | · | -61.1
Fc1ccc(Cn2nnnc2CN2CCN(C3CCCCC3)CC2)cc1 | -5.5 | -10.5 | 86.1* | 11.0
O=c1c(Cl)c(NCc2ccc(F)cc2)cnn1C12CC3CC(CC(C3)C1)C2 | 3.4 | -2.1 | 72.5* | 2.6
COc1ccc(-c2cc(C3CCN(c4ccc(C(C)=O)cc4[N+](=O)[O-])CC3)[nH]n2)cc1 | 17.0 | -34.5 | 35.1 | 86.5*
CCOc1ccc(S(=O)(=O)NCCCN2CCOCC2)c2ccccc12 | -18.0 | 8.6 | 85.3* | -9.9
Clc1ccc(-c2noc(CSc3nnc(Cc4cccs4)n3-c3ccccc3)n2)cc1 | 31.8 | -32.1 | 6.0 | 81.0*
COc1ccccc1NC(=O)Cn1cnc2c(nnn2-c2ccc(C)cc2)c1=O | 0.5 | -2.4 | -3.9 | 30.3
Oc1cccc(-c2nc3ccc4ccccc4c3c3c2CCC3)c1 | -11.8 | -38.0 | 43.8 | 81.8*
COc1cc(C(=O)OC2CCN(C)CC2)cc(OC)c1OC | 4.4 | -2.9 | 12.1 | 32.2

High-throughput results deposited in PubChem by several laboratories.
